Assay results published in the supplement of paper PMC10849652.
About 7,900 targets were measured; listed, in parts, are those with a hit and a random draw of the rest. About 0.6% of all pairs of compound and target were hits.

Assays:
Assay in all cases: log2 fold change, soluble protein after heating vs DMSO (PISA); higher = thermal stabilisation; K562 cells, 10 uM, 30 min; active = over 0.2 and 3.5 SD of the protein, either way, in both replicates (recomputed)
bafetinib = compound: Cc1ccc(NC(=O)c2ccc(CN3CC[C@H](N(C)C)C3)c(C(F)(F)F)c2)cc1Nc1nccc(-c2cncnc2)n1 [bafetinib]
Method in brief: (§1)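 Quantification of soluble protein used TMTpro 16plex LC-MS/MS, with channel sums equalised. Samples were the supernatant after 21,000xg for 90 min of pooled aliquots from K562 cells (2×10^6 cells/mL) treated with 10 μM compound for 30 min, heated for 3 min over 48°C-58°C, and extracted in PBS with 0.5% NP-40 at 4°C. Values, from duplicates, describe thermal stability against control samples on a log2 fold-change scale.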

[1] = compound: Cc1cccc(CC(=O)N2CCc3c2ccc(-c2cn(C)c4ncnc(N)c24)c3F)n1
Method in brief: as §1

nilotinib = compound: Cc1cn(-c2cc(NC(=O)c3ccc(C)c(Nc4nccc(-c5cccnc5)n4)c3)cc(C(F)(F)F)c2)cn1 [nilotinib]
Method in brief: as §1

[2] = compound: Cc1nc(Nc2n[nH]c3c2CN(C(=O)N[C@H](CN(C)C)c2ccccc2)C3(C)C)c2sccc2n1
Method in brief: as §1

dasatinib = compound: Cc1nc(Nc2ncc(C(=O)Nc3c(C)cccc3Cl)s2)cc(N2CCN(CCO)CC2)n1 [dasatinib]
Method in brief: as §1

[3] = compound: Cc1ncc(-c2ccnc(Nc3ccc(S(C)(=O)=O)cc3)n2)n1C(C)C
Method in brief: as §1

[4] = compound: Cn1cc(-c2ccc3c(c2)CCN3C(=O)Cc2cccc(C(F)(F)F)c2)c2c(N)ncnc21
Method in brief: as §1

[5] = compound: Cn1cc(-c2ccc3nnc(C(F)(F)c4ccc5ncccc5c4)n3n2)cn1
Method in brief: as §1

tipifarnib = compound: Cn1cncc1[C@@](N)(c1ccc(Cl)cc1)c1ccc2c(c1)c(-c1cccc(Cl)c1)cc(=O)n2C [tipifarnib]
Method in brief: as §1

mubritinib = compound: FC(F)(F)c1ccc(/C=C/c2nc(COc3ccc(CCCCn4ccnn4)cc3)co2)cc1 [mubritinib]
Method in brief: as §1

[6] = compound: NC(=O)Nc1cc(-c2cccc(F)c2)sc1C(=O)N[C@H]1CCCNC1
Method in brief: as §1

[7] = compound: NC(=O)c1cnc(N[C@@H]2CCCC[C@@H]2N)nc1Nc1cccc(-n2nccn2)c1
Method in brief: as §1

[8] = compound: NC1(c2ccc(-c3nc4ccn5c(=O)[nH]nc5c4cc3-c3ccccc3)cc2)CCC1
Method in brief: as §1

[9] = compound: NCC(=O)Nc1ccc(-n2nc(C(F)(F)F)cc2-c2ccc3c(ccc4ccccc43)c2)cc1
Method in brief: as §1

entinostat = compound: Nc1ccccc1NC(=O)c1ccc(CNC(=O)OCc2cccnc2)cc1 [entinostat]
Method in brief: as §1

vorinostat = compound: O=C(CCCCCCC(=O)Nc1ccccc1)NO [vorinostat]
Method in brief: as §1

citarinostat = compound: O=C(CCCCCCNC(=O)c1cnc(N(c2ccccc2)c2ccccc2Cl)nc1)NO [citarinostat]
Method in brief: as §1

silmitasertib = compound: O=C(O)c1ccc2c(c1)nc(Nc1cccc(Cl)c1)c1ccncc12 [silmitasertib]
Method in brief: as §1

[10] = compound: O=C1NC(=O)C(c2cnc3ccccn23)=C1c1cn2c3c(cc(F)cc13)CN(C(=O)N1CCCCC1)CC2
Method in brief: as §1

[11] = compound: c1cc(OCCN2CCCCC2)cc(-c2n[nH]c3ccc(-c4nnc[nH]4)cc23)c1
Method in brief: as §1

Chain of UniProt Q9BU23 (Q9BU23 whole entry, looked up): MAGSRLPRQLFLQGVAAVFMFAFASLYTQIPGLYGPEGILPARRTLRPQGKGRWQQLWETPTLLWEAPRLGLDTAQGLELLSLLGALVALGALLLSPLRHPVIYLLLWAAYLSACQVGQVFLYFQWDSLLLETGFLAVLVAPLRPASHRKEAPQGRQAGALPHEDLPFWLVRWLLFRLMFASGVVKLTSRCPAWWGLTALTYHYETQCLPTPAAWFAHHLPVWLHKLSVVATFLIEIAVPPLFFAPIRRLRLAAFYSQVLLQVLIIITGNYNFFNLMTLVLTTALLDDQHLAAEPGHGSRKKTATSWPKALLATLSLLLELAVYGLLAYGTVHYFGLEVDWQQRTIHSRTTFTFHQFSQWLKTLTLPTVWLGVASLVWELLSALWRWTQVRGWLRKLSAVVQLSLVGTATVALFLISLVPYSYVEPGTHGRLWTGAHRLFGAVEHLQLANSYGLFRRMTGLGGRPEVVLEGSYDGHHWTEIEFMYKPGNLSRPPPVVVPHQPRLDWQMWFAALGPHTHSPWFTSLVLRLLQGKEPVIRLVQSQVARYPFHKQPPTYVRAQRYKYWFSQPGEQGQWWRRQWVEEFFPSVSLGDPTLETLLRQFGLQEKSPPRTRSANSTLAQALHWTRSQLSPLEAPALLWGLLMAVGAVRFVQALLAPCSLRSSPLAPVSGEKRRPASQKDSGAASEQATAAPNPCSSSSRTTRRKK
Chain of UniProt Q13418 (Q13418 whole entry, looked up): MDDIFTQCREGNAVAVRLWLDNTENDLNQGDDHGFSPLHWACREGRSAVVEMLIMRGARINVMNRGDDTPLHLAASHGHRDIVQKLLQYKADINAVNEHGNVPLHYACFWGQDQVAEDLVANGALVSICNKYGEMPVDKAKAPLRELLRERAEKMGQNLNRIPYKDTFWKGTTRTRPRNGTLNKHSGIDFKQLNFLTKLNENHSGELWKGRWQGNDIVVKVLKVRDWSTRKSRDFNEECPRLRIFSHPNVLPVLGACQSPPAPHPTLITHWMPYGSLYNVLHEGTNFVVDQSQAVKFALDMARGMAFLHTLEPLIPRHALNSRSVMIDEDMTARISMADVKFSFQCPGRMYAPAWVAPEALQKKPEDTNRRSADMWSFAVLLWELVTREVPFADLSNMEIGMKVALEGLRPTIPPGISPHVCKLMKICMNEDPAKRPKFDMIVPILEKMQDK
Chain of UniProt Q14739 (Q14739 whole entry, looked up): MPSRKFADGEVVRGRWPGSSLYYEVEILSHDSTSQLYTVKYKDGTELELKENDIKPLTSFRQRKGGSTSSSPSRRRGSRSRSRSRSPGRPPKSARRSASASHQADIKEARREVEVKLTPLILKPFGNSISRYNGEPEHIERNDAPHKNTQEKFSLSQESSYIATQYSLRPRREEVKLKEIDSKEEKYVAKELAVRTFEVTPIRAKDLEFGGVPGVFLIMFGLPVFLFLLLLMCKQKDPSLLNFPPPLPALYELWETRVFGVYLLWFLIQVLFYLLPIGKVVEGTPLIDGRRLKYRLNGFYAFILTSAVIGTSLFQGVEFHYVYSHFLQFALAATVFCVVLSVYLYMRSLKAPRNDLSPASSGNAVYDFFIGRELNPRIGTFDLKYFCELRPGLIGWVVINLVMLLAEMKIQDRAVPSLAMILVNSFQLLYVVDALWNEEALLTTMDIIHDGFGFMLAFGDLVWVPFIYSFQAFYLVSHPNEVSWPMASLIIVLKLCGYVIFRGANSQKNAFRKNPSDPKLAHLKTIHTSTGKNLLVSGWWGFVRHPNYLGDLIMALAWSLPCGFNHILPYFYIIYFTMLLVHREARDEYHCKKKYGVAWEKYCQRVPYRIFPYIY
Chain of UniProt P36507 (P36507 whole entry, looked up): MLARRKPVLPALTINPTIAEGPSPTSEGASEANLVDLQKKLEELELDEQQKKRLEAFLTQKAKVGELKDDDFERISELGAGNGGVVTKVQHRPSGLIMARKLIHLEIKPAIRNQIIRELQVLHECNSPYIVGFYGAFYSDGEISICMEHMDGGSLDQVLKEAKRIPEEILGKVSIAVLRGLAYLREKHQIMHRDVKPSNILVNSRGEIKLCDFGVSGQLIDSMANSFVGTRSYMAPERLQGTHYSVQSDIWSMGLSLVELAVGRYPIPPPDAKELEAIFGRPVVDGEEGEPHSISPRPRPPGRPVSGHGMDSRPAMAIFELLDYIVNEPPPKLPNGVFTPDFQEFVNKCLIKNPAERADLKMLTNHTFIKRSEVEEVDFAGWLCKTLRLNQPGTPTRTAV
Chain of UniProt Q9NQG6 (Q9NQG6 whole entry, looked up): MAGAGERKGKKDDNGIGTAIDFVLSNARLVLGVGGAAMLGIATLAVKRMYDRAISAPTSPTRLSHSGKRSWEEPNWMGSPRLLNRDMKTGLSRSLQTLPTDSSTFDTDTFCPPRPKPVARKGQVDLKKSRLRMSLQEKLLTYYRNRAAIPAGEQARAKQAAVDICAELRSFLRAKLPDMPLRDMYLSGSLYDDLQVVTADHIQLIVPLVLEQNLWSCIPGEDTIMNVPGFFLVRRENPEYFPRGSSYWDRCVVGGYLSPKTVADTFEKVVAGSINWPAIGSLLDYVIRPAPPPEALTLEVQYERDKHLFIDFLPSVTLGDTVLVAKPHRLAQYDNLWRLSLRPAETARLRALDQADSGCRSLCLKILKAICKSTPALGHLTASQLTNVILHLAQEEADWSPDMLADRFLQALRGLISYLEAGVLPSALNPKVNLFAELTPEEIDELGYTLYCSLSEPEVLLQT
Chain of UniProt Q14145 (Q14145 whole entry, looked up): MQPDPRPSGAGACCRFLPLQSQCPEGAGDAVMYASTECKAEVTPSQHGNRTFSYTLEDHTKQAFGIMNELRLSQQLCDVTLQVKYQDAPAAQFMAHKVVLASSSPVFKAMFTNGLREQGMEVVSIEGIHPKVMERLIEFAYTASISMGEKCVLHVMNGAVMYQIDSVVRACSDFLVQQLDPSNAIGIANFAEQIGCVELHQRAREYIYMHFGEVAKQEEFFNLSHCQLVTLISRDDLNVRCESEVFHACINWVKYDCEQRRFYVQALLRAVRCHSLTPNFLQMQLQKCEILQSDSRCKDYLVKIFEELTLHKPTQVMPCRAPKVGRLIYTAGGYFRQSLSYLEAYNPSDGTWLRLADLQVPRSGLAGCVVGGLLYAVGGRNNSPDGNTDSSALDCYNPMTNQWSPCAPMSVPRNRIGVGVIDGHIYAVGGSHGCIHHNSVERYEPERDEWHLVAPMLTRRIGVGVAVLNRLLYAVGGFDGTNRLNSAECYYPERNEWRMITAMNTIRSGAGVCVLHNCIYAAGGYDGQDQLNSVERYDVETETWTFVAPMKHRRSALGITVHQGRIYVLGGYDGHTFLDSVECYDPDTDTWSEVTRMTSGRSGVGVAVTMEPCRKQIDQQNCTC
Chain of UniProt O95372 (O95372 whole entry, looked up): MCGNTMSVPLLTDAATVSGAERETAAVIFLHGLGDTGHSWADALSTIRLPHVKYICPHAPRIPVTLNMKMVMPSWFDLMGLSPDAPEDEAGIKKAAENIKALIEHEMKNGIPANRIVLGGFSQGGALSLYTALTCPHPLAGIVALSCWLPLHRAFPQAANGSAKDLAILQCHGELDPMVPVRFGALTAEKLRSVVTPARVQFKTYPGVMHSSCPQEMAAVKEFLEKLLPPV
Chain of UniProt Q9H3F6 (Q9H3F6 whole entry, looked up): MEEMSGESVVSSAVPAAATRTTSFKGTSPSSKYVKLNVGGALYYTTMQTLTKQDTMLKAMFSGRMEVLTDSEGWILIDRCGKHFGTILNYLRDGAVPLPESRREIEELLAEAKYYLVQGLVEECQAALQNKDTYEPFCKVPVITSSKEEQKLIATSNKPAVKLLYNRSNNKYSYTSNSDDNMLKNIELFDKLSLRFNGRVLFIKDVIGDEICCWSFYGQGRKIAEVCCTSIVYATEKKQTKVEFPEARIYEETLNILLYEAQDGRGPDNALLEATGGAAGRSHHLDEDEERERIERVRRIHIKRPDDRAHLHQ
Chain of UniProt Q68DH5 (Q68DH5 whole entry, looked up): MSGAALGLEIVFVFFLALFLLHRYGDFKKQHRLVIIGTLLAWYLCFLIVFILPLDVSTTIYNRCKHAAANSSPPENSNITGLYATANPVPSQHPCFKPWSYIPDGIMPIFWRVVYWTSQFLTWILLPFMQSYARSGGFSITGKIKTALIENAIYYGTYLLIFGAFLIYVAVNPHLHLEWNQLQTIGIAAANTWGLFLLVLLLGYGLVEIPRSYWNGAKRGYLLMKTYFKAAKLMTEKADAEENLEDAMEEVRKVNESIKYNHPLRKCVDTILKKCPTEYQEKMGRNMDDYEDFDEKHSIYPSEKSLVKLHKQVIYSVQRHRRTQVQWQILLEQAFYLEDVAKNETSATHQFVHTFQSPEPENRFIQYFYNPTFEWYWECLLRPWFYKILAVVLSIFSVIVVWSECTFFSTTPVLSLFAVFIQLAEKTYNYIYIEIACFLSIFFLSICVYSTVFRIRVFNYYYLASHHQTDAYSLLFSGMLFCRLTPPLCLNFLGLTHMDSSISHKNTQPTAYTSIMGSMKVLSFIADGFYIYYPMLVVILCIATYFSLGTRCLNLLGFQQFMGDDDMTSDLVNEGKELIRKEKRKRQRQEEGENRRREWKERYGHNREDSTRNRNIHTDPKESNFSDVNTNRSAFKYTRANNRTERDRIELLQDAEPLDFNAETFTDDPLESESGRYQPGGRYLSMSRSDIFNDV
Chain of UniProt P45983 (P45983 whole entry, looked up): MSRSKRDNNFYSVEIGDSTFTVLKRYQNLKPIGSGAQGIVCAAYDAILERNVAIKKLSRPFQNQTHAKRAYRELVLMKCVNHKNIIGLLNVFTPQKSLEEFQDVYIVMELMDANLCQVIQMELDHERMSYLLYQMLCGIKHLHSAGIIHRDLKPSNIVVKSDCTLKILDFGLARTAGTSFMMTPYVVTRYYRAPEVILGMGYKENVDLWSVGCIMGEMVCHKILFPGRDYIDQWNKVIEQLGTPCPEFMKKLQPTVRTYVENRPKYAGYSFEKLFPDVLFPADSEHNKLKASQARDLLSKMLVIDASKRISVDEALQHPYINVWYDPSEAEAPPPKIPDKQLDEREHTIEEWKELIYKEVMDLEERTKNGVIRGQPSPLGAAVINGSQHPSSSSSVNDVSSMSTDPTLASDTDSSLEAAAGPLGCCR

Target	log2 fold change (bafetinib)	log2 fold change [1]	log2 fold change (nilotinib)	log2 fold change [2]	log2 fold change (dasatinib)	log2 fold change [3]	log2 fold change [4]	log2 fold change [5]	log2 fold change (tipifarnib)	log2 fold change (mubritinib)	log2 fold change [6]	log2 fold change [7]	log2 fold change [8]	log2 fold change [9]	log2 fold change (entinostat)	log2 fold change (vorinostat)	log2 fold change (citarinostat)	log2 fold change (silmitasertib)	log2 fold change [10]	log2 fold change [11]
LMNB2 (UniProt Q03252)	-0.067 (inactive)	-0.078 (inactive)	0.022 (inactive)	-0.077 (inactive)	0.101 (inactive)	-0.158 (inactive)	0.015 (inactive)	-0.007 (inactive)	0.166 (inactive)	-0.043 (inactive)	0.079 (inactive)	-0.077 (inactive)	0.068 (inactive)	-0.09 (inactive)	-0.006 (inactive)	-0.047 (inactive)	0.015 (inactive)	0.018 (inactive)	-0.101 (inactive)	-0.07 (inactive)
ILK (UniProt Q13418)	-0.038 (inactive)	-0.012 (inactive)	0.122 (inactive)	-0.024 (inactive)	-0.07 (inactive)	-0.002 (inactive)	0.027 (inactive)	0.005 (inactive)	-0.023 (inactive)	0.048 (inactive)	-0.236 (inactive)	-0.125 (inactive)	-0.07 (inactive)	-0.095 (inactive)	-0.149 (inactive)	0.083 (inactive)	-0.006 (inactive)	-0.003 (inactive)	-0.036 (inactive)	-0.048 (inactive)
KCTD10 (UniProt Q9H3F6)	-0.059 (inactive)	-0.036 (inactive)	0.002 (inactive)	-0.088 (inactive)	0.056 (inactive)	0.074 (inactive)	0.012 (inactive)	0.153 (inactive)	0.058 (inactive)	-0.009 (inactive)	0.065 (inactive)	0.226 (inactive)	0.028 (inactive)	0.077 (inactive)	-0.014 (inactive)	-0.001 (inactive)	-0.05 (inactive)	-0.042 (inactive)	-0.088 (inactive)	-0.025 (inactive)
MAP1LC3B2 (UniProt A6NCE7)	-0.044 (inactive)	-0.029 (inactive)	-0.006 (inactive)	-0.023 (inactive)	-0.024 (inactive)	0.072 (inactive)	0.019 (inactive)	-0.011 (inactive)	0.007 (inactive)	0.018 (inactive)	-0.023 (inactive)	-0.022 (inactive)	-0.128 (inactive)	-0.085 (inactive)	0.012 (inactive)	-0.058 (inactive)	0.046 (inactive)	-0.015 (inactive)	-0.001 (inactive)	-0.103 (inactive)
LMF2 (UniProt Q9BU23)	-0.068 (inactive)	0.024 (inactive)	0.047 (inactive)	-0.014 (inactive)	0.033 (inactive)	0.026 (inactive)	0.021 (inactive)	0.022 (inactive)	0.019 (inactive)	0.052 (inactive)	-0.008 (inactive)	-0.001 (inactive)	-0.057 (inactive)	-0.089 (inactive)	-0.006 (inactive)	0.116 (inactive)	-0.068 (inactive)	0.008 (inactive)	-0.016 (inactive)	0.046 (inactive)
LMBRD2 (UniProt Q68DH5)	-0.142 (inactive)	-0.006 (inactive)	-0.048 (inactive)	0.041 (inactive)	0.019 (inactive)	-0.028 (inactive)	-0.03 (inactive)	0.043 (inactive)	0.189 (inactive)	-0.007 (inactive)	0.028 (inactive)	0.044 (inactive)	0.099 (inactive)	-0.025 (inactive)	-0.011 (inactive)	-0.015 (inactive)	0.057 (inactive)	-0.049 (inactive)	-0.09 (inactive)	-0.005 (inactive)
LYPLA2 (UniProt O95372)	0.139 (inactive)	0.007 (inactive)	0.13 (inactive)	-0.042 (inactive)	0 (inactive)	-0.026 (inactive)	0.175 (inactive)	0.298 (inactive)	-0.054 (inactive)	0.013 (inactive)	0.02 (inactive)	0.043 (inactive)	-0.031 (inactive)	0.09 (inactive)	0.114 (inactive)	-0.065 (inactive)	0.018 (inactive)	-0.048 (inactive)	0 (inactive)	0.036 (inactive)
LBR (UniProt Q14739)	0.113 (inactive)	0.101 (inactive)	-0.201 (inactive)	-0.007 (inactive)	-0.017 (inactive)	-0.018 (inactive)	0.041 (inactive)	0.012 (inactive)	-0.141 (inactive)	0.026 (inactive)	0.025 (inactive)	-0.008 (inactive)	0.004 (inactive)	-0.003 (inactive)	0.023 (inactive)	0.021 (inactive)	-0.021 (inactive)	-0.085 (inactive)	0.012 (inactive)	0.082 (inactive)
MAPK8 isoform 3 (UniProt P45983)	-0.011 (inactive)	-0.048 (inactive)	0.022 (inactive)	0.415 (active)	-0.318 (inactive)	0.495 (active)	0.047 (inactive)	-0.058 (inactive)	0.001 (inactive)	-0.179 (inactive)	-0.05 (inactive)	-0.02 (inactive)	-0.062 (inactive)	-0.05 (inactive)	0.001 (inactive)	-0.027 (inactive)	-0.049 (inactive)	0.008 (inactive)	-0.044 (inactive)	0.362 (inactive)
MIEF1 (UniProt Q9NQG6)	-0.133 (inactive)	0.006 (inactive)	0.022 (inactive)	-0.04 (inactive)	-0.028 (inactive)	0.145 (inactive)	0.09 (inactive)	0.064 (inactive)	-0.039 (inactive)	-0.029 (inactive)	-0.001 (inactive)	-0.14 (inactive)	-0.215 (inactive)	-0.034 (inactive)	0.056 (inactive)	0.019 (inactive)	0.073 (inactive)	0.006 (inactive)	0.031 (inactive)	-0.01 (inactive)
MAP2K2 (UniProt P36507)	-0.081 (inactive)	0.007 (inactive)	-0.003 (inactive)	-0.154 (inactive)	-0.092 (inactive)	-0.018 (inactive)	0.023 (inactive)	0.098 (inactive)	0.015 (inactive)	0.017 (inactive)	0 (inactive)	-0.042 (inactive)	-0.023 (inactive)	-0.003 (inactive)	0.061 (inactive)	0.039 (inactive)	-0.051 (inactive)	-0.098 (inactive)	-0.055 (inactive)	-0.018 (inactive)
IPO13 (UniProt O94829)	-0.11 (inactive)	-0.006 (inactive)	-0.001 (inactive)	-0.094 (inactive)	-0.021 (inactive)	0.071 (inactive)	-0.022 (inactive)	-0.025 (inactive)	-0.106 (inactive)	0.06 (inactive)	0.051 (inactive)	-0.101 (inactive)	-0.206 (inactive)	-0.112 (inactive)	0.012 (inactive)	0.138 (inactive)	0.067 (inactive)	0.081 (inactive)	-0.046 (inactive)	-0.175 (inactive)
MIEF1 (UniProt L0R8F8)	-0.077 (inactive)	-0.001 (inactive)	-0.1 (inactive)	0.067 (inactive)	0.001 (inactive)	-0.093 (inactive)	0.022 (inactive)	-0.053 (inactive)	-0.03 (inactive)	-0.039 (inactive)	0.085 (inactive)	0.094 (inactive)	0.047 (inactive)	0.002 (inactive)	0.007 (inactive)	-0.012 (inactive)	0.039 (inactive)	-0.021 (inactive)	-0.063 (inactive)	-0.056 (inactive)
KEAP1 (UniProt Q14145)	-0.057 (inactive)	0.032 (inactive)	-0.108 (inactive)	-0.108 (inactive)	-0.027 (inactive)	0.021 (inactive)	-0.085 (inactive)	-0.07 (inactive)	-0.047 (inactive)	0.037 (inactive)	0.007 (inactive)	-0.027 (inactive)	-0.076 (inactive)	-0.034 (inactive)	0.051 (inactive)	0.156 (inactive)	-0.005 (inactive)	0.122 (inactive)	0.143 (inactive)	-0.055 (inactive)
KDM1A isoform 2 (UniProt O60341)	0.007 (inactive)	0.014 (inactive)	-0.078 (inactive)	-0.059 (inactive)	-0.07 (inactive)	-0.001 (inactive)	-0.002 (inactive)	-0.011 (inactive)	-0.108 (inactive)	0.095 (inactive)	0.055 (inactive)	-0.038 (inactive)	-0.063 (inactive)	0.012 (inactive)	0.155 (inactive)	0.135 (inactive)	0.007 (inactive)	0 (inactive)	-0.063 (inactive)	-0.064 (inactive)
